uPA generation: inhibitors of cell surface uPA generation; cell surface uPA generation assay, qHTS; AID 540303; Potency, µM (top dose mostly 38.3 µM), without a hit: top-dose activity change, negative = inhibition, actives largely listed as inhibitors; 330,000 tested, 0.31% active; active = well fitted inhibition curve with a large enough effect; inconclusive = small, poorly fitted or top-dose-only effect; inactive = no such curve, though single readings can be large or run the other way; tested in mouse RAW 264.7 cells; note: % is set by controls: 0 for no effect and ±100 for the full control effect; nearly all actives have a fitted effect of over 55% in size
TDP43 rescue: rescues yeast growth from TDP-43 toxicity; TDP-43 expressing yeast growth rescue, BacTiter-Glo, 24 h; Potency, µM (highest dose often 46.1 µM), for inactives: at the highest dose growth rescue (activation), usual class: activators; 410,000 tested, 1.8% active; note: % of control where 0% means no effect; nearly all actives have a fitted effect of over 50% in size
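In this qHTS, compounds that restore growth of yeast expressing TDP-43 appear as activators. Cells (OD600=0.02, galactose medium, raffinose-pregrown) are incubated with compound 24 hr at 30 deg C and growth is quantified by BacTiter-Glo.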
Chronic BCR inh: blocks chronic active B-cell receptor signaling | 340,000 tested, 0.05% active | Potency, µM (highest dose often 46.1 µM), for inactives: at the top dose activity change, negative = inhibition, most hits filed as inhibitors | AID 493014 | ABC-DLBCL IkBa-CBG/CBR reporter, luminescence ratio, 4 h; active = well fitted inhibition curve with a large enough effect in the signal ratio, with a control signal flat, not every such curve was filed as active; inconclusive = small, poorly fitted or top-dose-only effect, or effect the other way, or a change in a side signal; the % refers to the signal ratio;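 note: plate controls were basal doxycycline-induced cells for no effect and cells given 10 µM MG132 for full effect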
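Doxycycline induced both beetle luciferases in TMD8 lymphoma cells; IKK-driven degradation limits the IkappaBalpha-fused green signal, while red luminescence normalises for cell number and nonspecific effects. Compounds tested up to 46 uM, 4 hrs.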
Abeta yeast res: compounds reversing amyloid beta toxicity in yeast. yeast expressing A-beta42, growth rescue, OD600, 48 h; response scale: 0% DMSO, 100% iron-clioquinol control. Potency, µM (titrated, usually from 46.1 µM), usual class: activators. 410,000 tested, 0.063% active. AID 1347071; note: nearly all actives have a fitted effect of over 55% in size
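Yeast A-beta toxicity model in growth medium with pinned compounds, 48 h at 30 C; growth read as absorbance at 600 nm. Normalized to FeCl3/clioquinol equimolar mix (positive) and DMSO (negative).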
FUS suppressor: suppressors of FUS proteinopathy in yeast | Potency, µM (top dose mostly 76.6 µM), hits mostly activators | 390,000 tested, 0.24% active | S. cerevisiae FUS-expressing, growth rescue, OD600, 24 h;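 note: plate controls were DMSO vehicle for no effect and reference control for full effect; nearly all actives have a fitted effect of over 55% in size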
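Compound concentration series was pinned onto galactose-induced FUS-expressing yeast seeded at OD 0.005. Plates sat 24hr at 30C; absorbance at 600 nm gave growth. DMSO served as background control.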
aSyn yeast inh: inhibitors of alpha-synuclein toxicity in yeast; 370,000 tested, 0.14% active; Potency, µM (highest dose often 46.1 µM), inactives show at the top dose growth rescue (activation), most hits filed as activators; Yeast expressing alpha-synuclein, growth rescue, BacTiter-Glo, 24 h; note: % of control where 0% means no effect; nearly all actives have a fitted effect of over 65% in size
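Screening used galactose-induced yeast with toxic alpha-synuclein levels, exposed to compound for 24 hr at 30 deg C. Cell growth, read with BacTiter-Glo luminescence, gave the measured signal.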
Numbers without * were called inactive; i = inactive; ? = inconclusive; · = not tested or not shown; [ ] = another dose, or the depositor's remark. A selection: hits, their analogues and other compounds. The true share with any hit is near 2.3%. Unless noted, calls come from the whole dose curve; as a rule, active = well fitted curve in the direction sought with a large enough effect; inconclusive = small, poorly fitted or top-dose-only effect, or another doubt; inactive = no such curve, though single readings can be large; an effect the other way counts as inactive or inconclusive. Potency is the fitted concentration of half-maximal effect.

SMILES	uPA generation	TDP43 rescue	Chronic BCR inh	Abeta yeast res	FUS suppressor	aSyn yeast inh
O=C(COC(=O)/C=C/c1cccc(C(F)(F)F)c1)NC1CCCCCC1	-3%	24%	-1%	i	i	-1%
COc1cccc(CNC(=O)C2CCC(CNS(=O)(=O)c3cccc4cccnc34)CC2)c1 (stereo unspecified)	2%	8%	1%	·	i	-3%
Cc1ccc2c(c1)-c1ccccc1S(=O)(=O)N2	7%	?	-2%	i	·	13µM*
O=C(Cc1ccc(S(=O)(=O)N2CCOCC2)s1)Nc1nc2c(s1)CCCC2	18%	-22%	14%	i	8.9µM*	-9%
CCc1nnc(NC(=O)CSc2nccn2Cc2ccc(C)cc2)s1	·	27%[9.22 µM]	·	i	i	·
Cc1cc(Cl)ccc1NC(=O)C1CCCN1C(=O)c1cccs1 (stereo unspecified)	-4%	-7%	1%	i	i	10%
O=C(CSc1nc(=O)n2cc(Cl)ccc2n1)Nc1cccc2ccccc12	-16%	7.1µM*	?	i	i	5%
CCN(CC)c1ccc2c(C)c(Cl)c(=O)oc2c1	-7%	-11%[9.22 µM]	-11%	i	i	-5%
COc1ccc(C#Cc2ccc3c(=O)c4ccccc4n(C)c3c2)cc1	14%	?	15%	i	i	-6%
COc1cccc(CNC(=O)Cn2ncc3c4ccccc4n(Cc4ccccc4)c3c2=O)c1	·	22%	·	i	i	·
CCn1c(/C=C2/C(=O)N(C)c3ccccc32)nc2ccccc2c1=O	-5%	14µM*	-10%	i	i	19%
CC(C)(C)c1ccc(NC(=S)NCc2cccs2)cc1	-7%	13µM*	23%	i	i	-9%
O=C(Nc1ccccc1)Nc1ccccc1Br	-1%	?	-11%	i	i	-15%
c1ccc(-c2ccc(C3=Nn4c(nnc4-c4ccncc4)SC3)cc2)cc1	·	·	·	·	i	·
O=C(NC1CCCCC1)C(c1ccncc1)N(Cc1ccc2c(c1)OCO2)C(=O)C(F)(F)F (stereo unspecified)	5%	3%	?	i	i	1%
COc1ccc(C2=NOC(Cn3nc(-c4ccccc4)cc3C(=O)NCc3cccs3)C2)cc1 (stereo unspecified)	3%	4%	?	i	32µM*	8%
CCC(C)NC(=O)C1CCN(S(=O)(=O)c2cc([N+](=O)[O-])ccc2Cl)CC1 (stereo unspecified)	-10%	18%	-1%	i	i	-1%
O=C(O)c1ccccc1-c1ccccc1C(=O)Nc1cccc(-c2nc3ccccc3o2)c1	-6%	-1%	?	i	i	-40%
O=C(Nc1ccc2c(c1)CCC2)c1cc(S(=O)(=O)Nc2ccc(F)cc2)c(Cl)cc1Cl	1%	14%	6%	i	·	0%
CC1(C(=O)Nc2ccc3c(c2)OCCO3)CN(S(C)(=O)=O)CC(=O)N1Cc1cccc(C(F)(F)F)c1 (stereo unspecified)	·	22µM*	·	i	i	13%
C=C1CCC2C(C)(C)[C@@H](O)CC[C@@]2(C)[C@@H]1COc1ccc2ccc(=O)oc2c1 (stereo partly specified)	?	12%	?	i	i	18µM*
CC1CCCN(C2(O)C(=O)Nc3c(C(F)(F)F)cccc32)C1 (stereo unspecified)	1%	28%	-2%	i	i	12%
Cc1ccc(C(=O)Nc2ccccc2N2CCCCC2)cc1[N+](=O)[O-]	-24%	20%	5%	i	i	-24%
Cc1nc(NC(C)c2ccccc2)c2c3c(sc2n1)CCC3 (stereo unspecified)	-5%	14µM*	9%	i	i	-10%
CCCCn1c(CCC(=O)O)ccc1-c1cccs1	0%	18µM*	1%	i	i	16%
SMILES	uPA generation	TDP43 rescue	Chronic BCR inh	Abeta yeast res	FUS suppressor	aSyn yeast inh
Cc1ccc(C(=O)NCC(=O)N(C)Cc2ccc(Cl)cc2Cl)s1	16%	8.9µM*	-5%	i	i	19%
CC(NC(=O)c1ccc2c(c1)OCCO2)C(=O)O (stereo unspecified)	1%	-8%	-1%	i	i	-11%
Cc1ccccc1CNC(=O)c1cc2ccccc2o1	16%	?	·	i	i	0%
CC(=O)c1cccc(-c2ccnc3c2CC(C(=O)Nc2cccc(OC(F)(F)F)c2)O3)c1 (stereo unspecified)	·	35µM*	·	?	i	24%
Cc1cc(C)c(NC(=O)CN(C2CCCCC2)C2CCCCC2)c(C)c1	0%	-15%	11%	i	i	-8%
CC(=O)N1c2ccccc2Oc2cc3ccccc3cc21	9%	13µM*	?	i	i	9%
O=C(NC12CC3CC(CC(C3)C1)C2)c1ccc(Br)o1	-3%	-1%	-1%	i	i	-11%
COC(=O)c1ccc(C2c3c(oc4ccc(F)cc4c3=O)C(=O)N2CCO)cc1 (stereo unspecified)	6%	-4%	-1%	i	i	-3%
COc1ccc(-c2csc(C(NC(C)=O)c3ccc(F)c(F)c3)n2)cn1 (stereo unspecified)	·	35µM*	·	i	i	12%
CCOC(=O)C1C(=O)OC(C)(C)C1C(CC)C(=O)c1c(C)cc(C)cc1C (stereo unspecified)	-7%	?	?	i	i	3%
COc1ccc(-c2nc(CNS(=O)(=O)c3cccc(F)c3)cs2)cc1	·	13µM*	·	i	i	·
COc1ccc(/C=N/n2c(SC)nnc2-c2ccccc2)cc1C	-10%	16µM*	·	i	i	4%
COC(=O)CS(=O)(=O)c1cccc2cccnc12	-2%	0%	-1%	i	i	0%
C[C@@H]1CN([C@H](C)CO)C(=O)c2cccc(NC(=O)NC3CCCCC3)c2O[C@@H]1CN(C)C(=O)Nc1ccc(C(F)(F)F)cc1	?	14%	?	i	32µM*	-15%
COc1ccccc1C(=O)NS(=O)(=O)c1ccc(C)cc1	12%	18µM*	0%	i	i	?
COc1ccc(NC(=O)Cn2c(C)cc3ccccc3c2=O)c(OC)c1	·	22%	·	i	i	·
Cc1c(Br)c([N+](=O)[O-])nn1CC(=O)c1ccccc1	-13%	8%	3%	i	i	-3%
COCc1cc(C)nc(OCC(=O)N/N=C/c2ccc(OC)c(OC)c2)c1C#N	-11%	0%	0%	i	i	-10%
CCN(CC)S(=O)(=O)c1ccc(/C=C/C(=O)NC2CCCCC2)cc1	1%	7%	?	i	i	8%
Cc1cc2ccccc2cc1CN1CCOCC1	-1%	-4%	0%	i	i	0%
N#C/C(=C\c1cccnc1)c1ccc([N+](=O)[O-])cc1	-11%	11µM*	0%	i	i	3%

Screens deposited in PubChem by National Center for Advancing Translational Sciences (NCATS).
